# Test results published in the supplement of paper PMC8728848.
# The entries come from a sample that favours the strongest signals as a whole.
# What was measured:
# Test in all cases: glycan array binding signal (z-score within array); higher = stronger binding
# Glc(a1-4)Glc = conditions: glycan notation: IUPAC condensed, linker removed
# Summary of the method: (§1)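 The binding signal is a Z-score computed within each array and averaged over linkers. Arrays of the same protein sequence at different concentrations or buffers were also averaged together. Data originate from 3228 arrays in the Consortium for Functional Glycomics database, kept only where the protein sequence was available.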
# Glc(a1-6)Glc = conditions: glycan notation: IUPAC condensed, linker removed
# Summary of the method: as §1
# [1] = target: Glc(b1-2)Glc(b1-2)Glc(b1-2)Glc(b1-2)Glc; conditions: glycan notation: IUPAC condensed, linker removed
# Summary of the method: as §1
# [2] = target: Glc(b1-3)Glc(b1-3)Glc(b1-3)Glc(b1-3)Glc; conditions: glycan notation: IUPAC condensed, linker removed
# Summary of the method: as §1
# [3] = target: Glc(b1-3)Glc(b1-3)Glc(b1-3)Glc(b1-3)Glc(b1-3)Glc(b1-3)Glc(b1-3)Glc(b1-3)Glc(b1-3)Glc(b1-3)Glc; conditions: glycan notation: IUPAC condensed, linker removed
# Summary of the method: as §1
# [4] = target: Glc(b1-3)Glc(b1-3)Glc(b1-3)Glc(b1-3)Glc(b1-3)Glc(b1-3)Glc(b1-3)Glc(b1-3)Glc(b1-3)Glc(b1-3)Glc(b1-3)Glc; conditions: glycan notation: IUPAC condensed, linker removed
# Summary of the method: as §1
# [5] = target: Glc(b1-3)Glc(b1-3)Glc(b1-3)Glc(b1-3)Glc(b1-3)Glc(b1-3)Glc(b1-3)Glc(b1-3)Glc(b1-3)Glc(b1-3)Glc(b1-3)Glc(b1-3)Glc; conditions: glycan notation: IUPAC condensed, linker removed
# Summary of the method: as §1
# [6] = target: Glc(b1-3)Glc(b1-3)Glc(b1-3)Glc(b1-3)Glc(b1-3)Glc(b1-3)Glc(b1-3)[Glc(b1-6)]Glc(b1-3)Glc; conditions: glycan notation: IUPAC condensed, linker removed
# Summary of the method: as §1
# [7] = target: Glc(b1-4)Glc(b1-4)Glc(b1-4)Glc(b1-4)Glc(b1-4)Glc(b1-4)Glc(b1-4)Glc(b1-4)Glc; conditions: glycan notation: IUPAC condensed, linker removed
# Summary of the method: as §1
# [8] = target: Glc(b1-6)Glc(b1-6)Glc(b1-6)Glc(b1-6)Glc(b1-6)Glc(b1-6)Glc(b1-6)Glc; conditions: glycan notation: IUPAC condensed, linker removed
# Summary of the method: as §1
# [9] = target: Glc(b1-6)Glc(b1-6)Glc(b1-6)Glc(b1-6)Glc(b1-6)Glc(b1-6)Glc(b1-6)Glc(b1-6)Glc; conditions: glycan notation: IUPAC condensed, linker removed
# Summary of the method: as §1
# [10] = target: Man(b1-4)Man(b1-4)Man(b1-4)Man; conditions: glycan notation: IUPAC condensed, linker removed
# Summary of the method: as §1
# [11] = target: Glc(a1-2)Glc(a1-2)Glc(a1-2)Glc(a1-2)Glc; conditions: glycan notation: IUPAC condensed, linker removed
# Summary of the method: as §1
# [12] = target: Glc(b1-2)Glc(b1-2)Glc(b1-2)Glc(b1-2)Glc(b1-2)Glc; conditions: glycan notation: IUPAC condensed, linker removed
# Summary of the method: as §1
# [13] = target: Gal(b1-4)GlcNAc(b1-2)Man(a1-6)[GlcNAc(b1-2)Man(a1-3)]Man(b1-4)GlcNAc(b1-4)[Fuc(a1-6)]GlcNAc; conditions: glycan notation: IUPAC condensed, linker removed
# Summary of the method: as §1
# [14] = target: Gal(b1-4)GlcNAc(b1-2)[Gal(b1-4)GlcNAc(b1-4)]Man(a1-3)[Gal(b1-4)GlcNAc(b1-2)[Gal(b1-4)GlcNAc(b1-6)]Man(a1-6)]Man(b1-4)GlcNAc(b1-4)GlcNAc; conditions: glycan notation: IUPAC condensed, linker removed; mutation: D151N
# Summary of the method: as §1
# [15] = target: GlcNAc(b1-2)Man(a1-3)[GlcNAc(b1-2)Man(a1-6)]Man(b1-4)GlcNAc(b1-4)GlcNAc; conditions: glycan notation: IUPAC condensed, linker removed; mutation: D151N
# Summary of the method: as §1
# [16] = target: GlcNAc(b1-2)[GlcNAc(b1-4)]Man(a1-3)[GlcNAc(b1-2)Man(a1-6)][GlcNAc(b1-4)]Man(b1-4)GlcNAc(b1-4)GlcNAc; conditions: glycan notation: IUPAC condensed, linker removed; mutation: D151N
# Summary of the method: as §1
# [17] = target: HexA(a1-3)GalNAc4S(b1-4)GlcA(b1-3)GalNAc4S(b1-4)GlcA(b1-3)GalNAc4S(b1-4)GlcA(b1-3)GalNAc4S(b1-4)GlcA(b1-3)GalNAc4S(b1-4)GlcA(b1-3)GalNAc4S(b1-4)GlcA(b1-3)GalNAc4S(b1-4)GlcA(b1-3)GalNAc4S; conditions: glycan notation: IUPAC condensed, linker removed; mutation: D151N
# Summary of the method: as §1
# [18] = target: Gal(b1-4)GlcNAc(b1-2)Man(a1-6)[Man(a1-3)]Man(b1-4)GlcNAc(b1-4)GlcNAc; conditions: glycan notation: IUPAC condensed, linker removed; mutation: Y104F
# Summary of the method: as §1
# [19] = target: Gal(b1-4)GlcNAc(b1-2)[Gal(b1-4)GlcNAc(b1-4)]Man(a1-3)[Fuc(a1-3)[Gal(b1-4)]GlcNAc(b1-2)Man(a1-6)]Man(b1-4)GlcNAc(b1-4)GlcNAc; conditions: glycan notation: IUPAC condensed, linker removed; mutation: Y104F
# Summary of the method: as §1
# [20] = target: Glc(b1-3)Glc(b1-3)Glc(b1-3)Glc(b1-3)Glc(b1-3)Glc; conditions: glycan notation: IUPAC condensed, linker removed; mutation: Y104F
# Summary of the method: as §1
# Man(a1-3)Man(b1-4)GlcNAc = conditions: glycan notation: IUPAC condensed, linker removed; mutation: Y104F
# Summary of the method: as §1
# [21] = target: Xyl(b1-2)[Man(a1-3)][Man(a1-6)]Man(b1-4)GlcNAc(b1-4)GlcNAc; conditions: glycan notation: IUPAC condensed, linker removed; mutation: Y104F
# Summary of the method: as §1
# [22] = target: Glc(a1-3)Glc(a1-3)Man(a1-2)Man(a1-2)Man(a1-3)[Man(a1-3)[Man(a1-6)]Man(a1-6)]Man(b1-4)GlcNAc; conditions: glycan notation: IUPAC condensed, linker removed
# Summary of the method: as §1
# [23] = target: Glc(a1-4)Glc(a1-4)Glc(a1-4)Glc(a1-4)Glc; conditions: glycan notation: IUPAC condensed, linker removed
# Summary of the method: as §1
# [24] = target: Glc(a1-4)Glc(a1-4)Glc(a1-4)Glc(a1-4)Glc(a1-4)Glc(a1-4)Glc; conditions: glycan notation: IUPAC condensed, linker removed
# Summary of the method: as §1
# [25] = target: Glc(b1-3)Glc(b1-3)Glc(b1-3)Glc; conditions: glycan notation: IUPAC condensed, linker removed
# Summary of the method: as §1
# Glc(b1-4)Glc(b1-4)Glc = conditions: glycan notation: IUPAC condensed, linker removed
# Summary of the method: as §1
binder,measurement,setting,value
"Dectin-1 (Homo sapiens), Q9BXN2 (protein) TMAIWRSNSGSNTLENGYFLSRNKENHSQPTQSSLEDSVTPTKAVKTTGVLSSPCPPNWIIYEKSCYLFSMSLNSWDGSKRQCWQLGSNLLKIDSSNELGFIVKQVSSQPDNSFWIGLSRPQTEVPWLWEDGSTFSSNLFQIRTTATQENPSPNCVWIHVSVIYDQLCSVPSYSICEKKFSM",glycan array binding signal (z-score),Glc(a1-4)Glc,-0.145
same,glycan array binding signal (z-score),Glc(a1-6)Glc,-0.145
same,glycan array binding signal (z-score),[1],-0.145
same,glycan array binding signal (z-score),[2],-0.145
same,glycan array binding signal (z-score),[3],0.976
same,glycan array binding signal (z-score),[4],5
same,glycan array binding signal (z-score),[5],9.53
same,glycan array binding signal (z-score),[6],-0.145
same,glycan array binding signal (z-score),[7],-0.145
same,glycan array binding signal (z-score),[8],-0.145
same,glycan array binding signal (z-score),[9],-0.145
same,glycan array binding signal (z-score),[10],-0.082
"DC-SIGN (Homo sapiens), Q9NNX6 (protein) QVSKVPSSISQEQSRQDAIYQNLTQLKAAVGELSEKSKLQEIYQELTQLKAAVGELPEKSKLQEIYQELTRLKAAVGELPEKSKLQEIYQELTWLKAAVGELPEKSKMQEIYQELTRLKAAVGELPEKSKQQEIYQELTRLKAAVGELPEKSKQQEIYQELTRLKAAVGELPEKSKQQEIYQELTQLKAAVERLCHPCPWEWTFFQGNCYFMSNSQRNWHDSITACKEVGAQLVVIKSAEEQNFLQLQSSRSNRFTWMGLSDLNQEGTWQWVDGSPLLPSFKQYWNRGEPNNVGEEDCAEFSGNGWNDDKCNLAKFWICKKSAASCSRDEEQFLSPAPATPNPPPA",glycan array binding signal (z-score),[11],-0.838
same,glycan array binding signal (z-score),[12],2.48
"ZG16p (Homo sapiens), O60844 (protein) ARSSSYSGEYGGGGGKRFSHSGNQLDGPITALRVRVNTYYIVGLQVRYGKVWSDYVGGRNGDLEEIFLHPGESVIQVSGKYKWYLKKLLFVTDKGRYLSFGKDSGTSFNAVPLHPNTVLRFISGRSGSLINAIGLHWDVYPSSCSRC",glycan array binding signal (z-score),[13]; mutation: D151N,-0.565
same,glycan array binding signal (z-score),[14],-0.44
same,glycan array binding signal (z-score),[15],-0.565
same,glycan array binding signal (z-score),[16],-0.565
same,glycan array binding signal (z-score),[17],5.03
"ZG16p (Homo sapiens), O60844 (protein) ARSSSYSGEYGGGGGKRFSHSGNQLDGPITALRVRVNTYYIVGLQVRYGKVWSDYVGGRNGDLEEIFLHPGESVIQVSGKYKWFLKKLLFVTDKGRYLSFGKDSGTSFNAVPLHPNTVLRFISGRSGSLIDAIGLHWDVYPSSCSRC",glycan array binding signal (z-score),[13]; mutation: Y104F,-0.485
same,glycan array binding signal (z-score),[18],-0.485
same,glycan array binding signal (z-score),[19],-0.485
same,glycan array binding signal (z-score),[20],2.84
same,glycan array binding signal (z-score),Man(a1-3)Man(b1-4)GlcNAc,0.015
same,glycan array binding signal (z-score),[21],-0.331
"Malectin (Homo sapiens), Q14165 (protein) MLGAWAVEGTAVALLRLLLLLLPPAIRGPGLGVAGVAGAAGAGLPESVIWAVNAGGEAHVDVHGIHFRKDPLEGRVGRASDYGMKLPILRSNPEDQILYQTERYNEETFGYEVPIKEEGDYVLVLKFAEVYFAQSQQKVFDVRLNGHVVVKDLDIFDRVGHSTAHDEIIPMSIRKGKLSVQGEVSTFTGKLYIEFVKGYYDNPKVCALYIMAGTVDDVPKLQPHPGLEKKEEEEEEEEYDEGSNLKKQTNKNRVQSGPRTPNPYASDNSSLMFPILVAFGVFIPTLFCLCRL",glycan array binding signal (z-score),[22],5.02
same,glycan array binding signal (z-score),[23],-0.172
same,glycan array binding signal (z-score),[24],-0.012
same,glycan array binding signal (z-score),[25],-0.337
same,glycan array binding signal (z-score),Glc(b1-4)Glc(b1-4)Glc,-0.412
